In PubChem BioAssay (EPA / NIEHS):
“And” between values parts separate entries of the source, which are not always exact repeats. Equal entries are not always repeated. Results filed as inconclusive are left out. The source holds several records for some structures; these can differ, active in one and inactive in another. The source made the active and inactive calls. Rule for the calls, unless noted: active = hit-call score of the fitted dose curve at least 0.9, where 1 is the maximum; inactive = score below 0.9.

Experiments:
[1] = ATG_TAL_CIS: Attagene CIS-FACTORIAL HepG2 Assay for human TAL Basal Promoter (AID 2282966); conditions: HepG2 Attagene cis-factorial TAL promoter reporter; actives raise or lower the signal;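 note: background control endpoint measuring basal TAL promoter reporter mRNA not a specific factor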
Outline: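 HepG2, transient MRTU transfection, 24 h compound exposure; RNA → oligo(dT) RT → PCR → 6-FAM primer extension → HpaI digest → CE fluorescence. Bidirectional curve fit vs DMSO. Background-control readout.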

[2] = ATG_TGFb_CIS: Attagene CIS-FACTORIAL HepG2 Assay for human Transforming Growth Factor (TGF) (AID 2282967); conditions: HepG2 Attagene CIS TGFb reporter, mRNA transcription; actives raise or lower the signal
Outline: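 Bidirectional fitting relative to DMSO gave the endpoint. Underlying data: reporter mRNA from HepG2 cells carrying transiently transfected cis-regulated reporter constructs, harvested 24 h after dosing and analyzed by RT-PCR and capillary electrophoresis.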

[3] = ATG_VDRE_CIS: Attagene CIS-FACTORIAL HepG2 Assay for human Vitamin D Receptor Element (VDRE) (AID 2282968); conditions: HepG2 VDRE cis-reporter transcription, actives raise or lower the signal
Outline: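 Transient MRTU transfection of HepG2, 24 h compound exposure. Readout: reporter transcripts via RT-PCR and capillary electrophoresis, fluorescence. Bidirectional fit vs DMSO.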

[4] = target: Estrogen receptor (Homo sapiens) (UniProt P03372); assay: ATG_ERa_TRANS: Attagene TRANS-FACTORIAL HepG2 Assay for human Estrogen Receptor alpha (ERa) (AID 2282970; active = hit-call score of the fitted dose curve at least 0.9, where 1 is the maximum); conditions: HepG2 Attagene TRANS ERa GAL4 reporter, mRNA
Chain of Estrogen receptor (Homo sapiens) (P03372 whole entry, looked up, the tested form may be a part): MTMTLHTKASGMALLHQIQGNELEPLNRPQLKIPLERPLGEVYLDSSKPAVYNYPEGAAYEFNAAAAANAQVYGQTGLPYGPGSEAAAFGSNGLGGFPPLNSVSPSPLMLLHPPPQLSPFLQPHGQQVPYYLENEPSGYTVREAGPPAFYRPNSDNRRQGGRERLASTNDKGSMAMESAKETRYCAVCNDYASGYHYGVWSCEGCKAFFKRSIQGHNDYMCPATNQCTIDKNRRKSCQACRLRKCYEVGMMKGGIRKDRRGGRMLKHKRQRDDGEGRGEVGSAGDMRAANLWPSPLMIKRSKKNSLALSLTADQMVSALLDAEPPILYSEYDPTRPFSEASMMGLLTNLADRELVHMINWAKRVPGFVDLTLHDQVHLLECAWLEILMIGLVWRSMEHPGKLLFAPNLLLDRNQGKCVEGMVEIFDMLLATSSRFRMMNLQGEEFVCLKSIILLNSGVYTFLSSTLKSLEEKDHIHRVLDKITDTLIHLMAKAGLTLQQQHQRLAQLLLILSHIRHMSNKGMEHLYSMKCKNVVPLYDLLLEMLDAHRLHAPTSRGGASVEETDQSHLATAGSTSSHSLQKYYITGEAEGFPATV
Outline: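 Reporter mRNA induction after 24 hours, detected by fluorescent RT-PCR and capillary electrophoresis, gives the read-out. Cells are HepG2 transiently transfected with GAL4-UAS reporter transcription units responding to chimeric NR-Gal4. Activity is taken as gain of signal over DMSO baseline.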

[5] = target: X-box-binding protein 1 (Homo sapiens) (UniProt P17861); assay: ATG_Xbp1_CIS: Attagene CIS-FACTORIAL HepG2 Assay for human X-box Binding Protein 1 (XBP1) (AID 2282972); conditions: HepG2 XBP1 cis-element reporter, Attagene multiplex; actives raise or lower the signal
Chain of X-box-binding protein 1 (Homo sapiens) (P17861 whole entry, looked up): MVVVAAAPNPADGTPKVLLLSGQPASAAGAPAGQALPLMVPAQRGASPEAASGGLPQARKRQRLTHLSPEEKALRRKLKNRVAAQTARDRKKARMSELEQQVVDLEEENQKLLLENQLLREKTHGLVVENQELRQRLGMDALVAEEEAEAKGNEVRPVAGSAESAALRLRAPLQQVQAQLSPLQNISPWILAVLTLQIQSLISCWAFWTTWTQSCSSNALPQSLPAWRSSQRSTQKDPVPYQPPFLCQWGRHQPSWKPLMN
Outline: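 Changes in reporter transcript abundance, read by RT-PCR and capillary electrophoresis, reflect endogenous transcription factor activity. Transfected HepG2 cells received compound for 24 hours; DMSO defined baseline for bidirectional analysis.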

[6] = ATG_M_19_TRANS: Attagene TRANS-FACTORIAL HepG2 Assay for M19 Transcription Factor (Internal Marker) (AID 2282974; active = hit-call score of the fitted dose curve at least 0.9, where 1 is the maximum); conditions: HepG2 Attagene TRANS-FACTORIAL M19 internal marker reporter
Outline: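 Measured here: internal-marker reporter transcript from HepG2 cells transfected with MRTUs, harvested at 24 h. cDNA PCR products were 6-FAM labelled by primer extension, cut with HpaI for 2 h at 37 C, and resolved by CE.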

[7] = ATG_GAL4_TRANS: Attagene TRANS-FACTORIAL HepG2 Assay for GAL4 (Internal Marker) (AID 2282976; active = hit-call score of the fitted dose curve at least 0.9, where 1 is the maximum); conditions: HepG2 Attagene TRANS GAL4 internal marker reporter
Outline: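 RT-PCR/capillary electrophoresis readout of reporter mRNA. HepG2, transient MRTU transfection (GAL4-UAS reporters), 24 h compound exposure. Background-control endpoint, positive direction vs DMSO baseline.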

[8] = target: Glucocorticoid receptor (Homo sapiens) (UniProt P04150); assay: ATG_GR_TRANS: Attagene TRANS-FACTORIAL HepG2 Assay for human Glucocorticoid Receptor (GR) (AID 2282978; active = hit-call score of the fitted dose curve at least 0.9, where 1 is the maximum;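 note: activators score as hits since higher reporter transcript over DMSO is fitted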); conditions: HepG2 Attagene TRANS GR reporter, mRNA transcription
Chain of Glucocorticoid receptor (Homo sapiens) (P04150 whole entry, looked up, the tested form may be a part): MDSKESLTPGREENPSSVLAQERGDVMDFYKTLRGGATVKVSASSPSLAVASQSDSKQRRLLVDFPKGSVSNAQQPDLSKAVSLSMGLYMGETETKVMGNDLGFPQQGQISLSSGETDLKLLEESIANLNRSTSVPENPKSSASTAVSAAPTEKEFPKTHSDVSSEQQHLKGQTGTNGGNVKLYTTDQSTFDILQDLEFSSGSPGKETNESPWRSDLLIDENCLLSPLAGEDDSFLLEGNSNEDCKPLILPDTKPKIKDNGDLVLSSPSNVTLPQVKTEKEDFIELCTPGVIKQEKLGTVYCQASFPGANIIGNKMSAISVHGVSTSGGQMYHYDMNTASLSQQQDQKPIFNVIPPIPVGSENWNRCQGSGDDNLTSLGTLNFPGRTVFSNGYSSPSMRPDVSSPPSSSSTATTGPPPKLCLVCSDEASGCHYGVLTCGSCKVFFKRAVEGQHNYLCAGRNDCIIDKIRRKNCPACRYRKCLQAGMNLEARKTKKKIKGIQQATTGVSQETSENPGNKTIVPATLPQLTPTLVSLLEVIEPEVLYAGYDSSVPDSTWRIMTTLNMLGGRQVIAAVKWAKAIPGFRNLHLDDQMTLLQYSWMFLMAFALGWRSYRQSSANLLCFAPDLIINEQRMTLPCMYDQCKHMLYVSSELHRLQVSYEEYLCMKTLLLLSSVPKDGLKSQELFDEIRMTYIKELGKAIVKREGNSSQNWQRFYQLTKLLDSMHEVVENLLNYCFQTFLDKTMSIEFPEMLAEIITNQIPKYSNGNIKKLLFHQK
Outline: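 Measurement of GAL4-UAS-driven reporter mRNA in human HepG2 liver cells 24 h post-dosing, using RT-PCR with fluorescent labelling and capillary electrophoresis; the transfected constructs report exogenous NR-GAL4 chimera activity, fitted upward against DMSO.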

[9] = target: Bile acid receptor (Homo sapiens) (UniProt Q96RI1); assay: ATG_FXR_TRANS: Attagene TRANS-FACTORIAL HepG2 Assay for Farnesoid X Receptor (FXR) (AID 2282979; active = hit-call score of the fitted dose curve at least 0.9, where 1 is the maximum;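 note: hits raise reporter mRNA above DMSO so AC50 marks FXR activation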); conditions: HepG2 Attagene TRANS FXR-GAL4 reporter transcription
Outline: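 Read-out: fluorescent reporter transcripts quantified by capillary electrophoresis after RT-PCR of total RNA. Source cells were HepG2 transiently carrying chimeric NR-GAL4 plus GAL4-UAS reporter units, dosed 24 h. Activity fitted upward relative to DMSO baseline.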

[10] = ATG_M_06_TRANS: Attagene TRANS-FACTORIAL HepG2 Assay for M06 Transcription Factor (Internal Marker) (AID 2282983; active = hit-call score of the fitted dose curve at least 0.9, where 1 is the maximum); conditions: HepG2 Attagene TRANS M06 internal marker reporter
Outline: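 Read-out: fluorescent reporter cDNA fragments resolved by capillary electrophoresis after RT-PCR and HpaI cut. Source cells were HepG2 carrying transfected multi-reporter GAL4 constructs, dosed 24 h. Increase over DMSO control analysed.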

[11] = ATG_M_32_TRANS: Attagene TRANS-FACTORIAL HepG2 Assay for M32 Transcription Factor (Internal Marker) (AID 2282984; active = hit-call score of the fitted dose curve at least 0.9, where 1 is the maximum;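 note: transcript level of a background control reporter unit measured by RT-PCR and capillary electrophoresis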); conditions: HepG2 Attagene TRANS M32 internal marker reporter
Outline: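 Read-out: fluorescent reporter cDNA fragments resolved by capillary electrophoresis after RT-PCR of total RNA. Transfected HepG2 cells were exposed to chemical for 24 h. Activity scored in the positive direction relative to DMSO.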

[12] = target: Transcriptional activator Myb (Homo sapiens) (UniProt P10242); assay: ATG_Myb_CIS: Attagene CIS-FACTORIAL HepG2 Assay for human Myeloblastosis (Myb) Proto-Oncogene Transcription Factor (AID 2282986); conditions: HepG2 Attagene CIS-FACTORIAL Myb reporter transcription; actives raise or lower the signal
Chain of Transcriptional activator Myb (Homo sapiens) (P10242 whole entry, looked up): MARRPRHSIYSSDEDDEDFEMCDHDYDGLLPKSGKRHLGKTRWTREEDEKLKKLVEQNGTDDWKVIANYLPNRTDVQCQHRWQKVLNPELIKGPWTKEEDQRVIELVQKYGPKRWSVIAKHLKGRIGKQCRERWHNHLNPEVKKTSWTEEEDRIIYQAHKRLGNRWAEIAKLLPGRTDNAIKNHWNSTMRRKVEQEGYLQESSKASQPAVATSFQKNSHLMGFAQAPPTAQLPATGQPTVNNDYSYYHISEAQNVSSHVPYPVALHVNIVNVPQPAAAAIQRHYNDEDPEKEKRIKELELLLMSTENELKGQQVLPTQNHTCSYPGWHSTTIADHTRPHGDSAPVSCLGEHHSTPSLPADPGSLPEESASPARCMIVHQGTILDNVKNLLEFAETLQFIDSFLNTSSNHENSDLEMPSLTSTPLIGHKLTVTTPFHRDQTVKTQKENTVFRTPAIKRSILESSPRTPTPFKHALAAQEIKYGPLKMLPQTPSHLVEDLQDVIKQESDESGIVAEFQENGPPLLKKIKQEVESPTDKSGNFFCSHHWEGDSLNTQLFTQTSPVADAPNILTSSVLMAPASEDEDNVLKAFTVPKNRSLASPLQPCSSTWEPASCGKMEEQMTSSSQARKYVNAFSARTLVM
Outline: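 Fluorescence signals from capillary electrophoresis of RT-PCR-amplified reporter cDNA give the read-out. Cells: HepG2 transfected with multiple cis-regulated reporter units. Exposure lasts 24 hours; DMSO defines baseline for gain or loss of signal.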

[13] = target: Nuclear respiratory factor 1 (Homo sapiens) (UniProt Q16656); assay: ATG_NRF1_CIS: Attagene CIS-FACTORIAL HepG2 Assay for human Nuclear Respiratory Factor 1 (NRF1) Orphan Gene (AID 2282987); conditions: HepG2 NRF1 cis-element reporter, Attagene multiplex; actives raise or lower the signal
Chain of Nuclear respiratory factor 1 (Homo sapiens) (Q16656 whole entry, looked up): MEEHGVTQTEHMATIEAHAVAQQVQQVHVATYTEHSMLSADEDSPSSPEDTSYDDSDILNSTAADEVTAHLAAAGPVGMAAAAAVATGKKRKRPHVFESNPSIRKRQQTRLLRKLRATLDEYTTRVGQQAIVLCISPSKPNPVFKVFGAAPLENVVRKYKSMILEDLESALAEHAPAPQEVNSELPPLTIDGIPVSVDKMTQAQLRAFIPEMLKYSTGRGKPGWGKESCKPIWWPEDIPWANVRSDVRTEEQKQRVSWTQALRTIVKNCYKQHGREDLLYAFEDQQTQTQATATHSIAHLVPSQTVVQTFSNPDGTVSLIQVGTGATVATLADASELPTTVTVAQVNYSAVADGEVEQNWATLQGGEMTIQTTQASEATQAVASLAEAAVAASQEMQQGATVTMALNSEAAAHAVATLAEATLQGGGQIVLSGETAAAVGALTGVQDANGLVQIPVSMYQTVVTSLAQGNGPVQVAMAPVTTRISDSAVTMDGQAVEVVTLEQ
Outline: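 Transcriptional reporter readout, one component of a 52-endpoint multiplexed HepG2 panel. Exposure 24 h; mRNA detected via RT-PCR and fluorescent capillary electrophoresis; fitting in both directions against DMSO.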

[14] = ATG_NFI_CIS: Attagene CIS-FACTORIAL HepG2 Assay for human Nuclear Factor I (NFI) (AID 2282989); conditions: HepG2 cis-regulatory reporter, NFI response element transcription; actives raise or lower the signal
Outline: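 Cells: human liver HepG2, transiently transfected with promoter-regulated reporter transcription units. Exposure 24 h. Detection: fluorescent RT-PCR products separated by capillary electrophoresis, normalised to DMSO negative control.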

[15] = target: Nuclear receptor subfamily 1 group I member 3 (Homo sapiens) (UniProt Q14994); assay: ATG_CAR_TRANS: Attagene TRANS-FACTORIAL HepG2 Assay for human Constitutive Androstane Receptor (CAR) (AID 2282969; active = hit-call score of the fitted dose curve at least 0.9, where 1 is the maximum;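 note: activators raise reporter mRNA above DMSO so AC50 marks induction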); conditions: HepG2 Attagene TRANS-FACTORIAL CAR reporter
Chain of Nuclear receptor subfamily 1 group I member 3 (Homo sapiens) (Q14994 whole entry, looked up, the tested form may be a part): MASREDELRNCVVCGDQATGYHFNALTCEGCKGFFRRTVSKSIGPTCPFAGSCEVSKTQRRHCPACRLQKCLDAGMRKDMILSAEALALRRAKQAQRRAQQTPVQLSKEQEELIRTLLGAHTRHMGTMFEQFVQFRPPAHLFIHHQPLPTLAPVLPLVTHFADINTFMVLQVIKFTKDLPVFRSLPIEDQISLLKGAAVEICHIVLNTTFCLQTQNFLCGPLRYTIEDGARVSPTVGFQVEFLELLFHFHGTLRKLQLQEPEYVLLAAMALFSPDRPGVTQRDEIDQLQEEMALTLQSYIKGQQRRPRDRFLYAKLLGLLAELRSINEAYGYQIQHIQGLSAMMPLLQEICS
Outline: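 Transiently transfected HepG2, multiplex TRANS reporters (CAR-Gal4 chimera driving GAL4-UAS reporter). 24 h dosing. Readout: reporter transcript by RT-PCR + capillary electrophoresis, fluorescence intensity; positive direction vs DMSO.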

[16] = target: Oxysterols receptor LXR-beta (Homo sapiens) (UniProt P55055); assay: ATG_LXRb_TRANS: Attagene TRANS-FACTORIAL HepG2 Assay for human Liver X Receptor beta (LXRb) (AID 2282981; active = hit-call score of the fitted dose curve at least 0.9, where 1 is the maximum); conditions: HepG2 Attagene TRANS GAL4-LXRb reporter, mRNA
Chain of Oxysterols receptor LXR-beta (Homo sapiens) (P55055 whole entry, looked up, the tested form may be a part): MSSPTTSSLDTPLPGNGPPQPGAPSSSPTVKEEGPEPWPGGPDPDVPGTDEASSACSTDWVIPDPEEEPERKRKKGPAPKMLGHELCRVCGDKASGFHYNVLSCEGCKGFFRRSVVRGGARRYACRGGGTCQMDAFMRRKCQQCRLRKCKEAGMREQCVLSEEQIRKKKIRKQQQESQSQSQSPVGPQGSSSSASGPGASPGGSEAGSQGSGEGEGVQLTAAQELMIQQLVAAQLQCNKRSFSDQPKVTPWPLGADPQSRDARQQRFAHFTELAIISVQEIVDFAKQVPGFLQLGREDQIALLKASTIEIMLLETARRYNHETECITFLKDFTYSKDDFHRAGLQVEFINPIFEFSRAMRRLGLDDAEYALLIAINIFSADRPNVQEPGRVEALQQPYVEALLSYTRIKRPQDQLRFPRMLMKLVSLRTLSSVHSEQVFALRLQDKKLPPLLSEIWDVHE
Outline: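 Readout: fluorescent reporter mRNA fragments resolved by capillary electrophoresis after RT-PCR. System: transiently transfected human HepG2, exogenous LXRb-Gal4 chimera driving GAL4-UAS reporter, 24 h dosing. Activity fitted upward against DMSO baseline.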

[17] = target: Hepatocyte nuclear factor 4-alpha (Homo sapiens) (UniProt P41235); assay: ATG_HNF4a_TRANS: Attagene TRANS-FACTORIAL HepG2 Assay for human Hepatocyte Nuclear Factor 4 alpha (HNF4a) (AID 2282982; active = hit-call score of the fitted dose curve at least 0.9, where 1 is the maximum); conditions: HepG2 HNF4a transactivation reporter, mRNA readout
Chain of Hepatocyte nuclear factor 4-alpha (Homo sapiens) (P41235 whole entry, looked up): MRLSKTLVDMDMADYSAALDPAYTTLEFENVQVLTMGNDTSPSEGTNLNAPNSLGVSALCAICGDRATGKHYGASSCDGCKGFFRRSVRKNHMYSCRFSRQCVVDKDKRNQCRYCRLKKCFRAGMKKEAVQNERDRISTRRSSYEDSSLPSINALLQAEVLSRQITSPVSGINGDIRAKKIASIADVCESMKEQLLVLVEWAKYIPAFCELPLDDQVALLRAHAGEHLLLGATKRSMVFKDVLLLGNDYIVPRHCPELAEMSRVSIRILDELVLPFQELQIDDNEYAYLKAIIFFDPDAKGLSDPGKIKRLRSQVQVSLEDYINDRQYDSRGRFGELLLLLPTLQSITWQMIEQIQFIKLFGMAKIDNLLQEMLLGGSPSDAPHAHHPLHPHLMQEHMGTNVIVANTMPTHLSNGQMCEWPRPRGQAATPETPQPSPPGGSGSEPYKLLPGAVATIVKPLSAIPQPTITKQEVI
Outline: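 Transient MRTU transfection of HepG2, 24 h dosing. Readout: reporter mRNA via RT-PCR + capillary electrophoresis, fluorescence; activity fit upward relative to DMSO control.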

[18] = target: Androgen receptor (Homo sapiens) (UniProt P10275); assay: ATG_AR_TRANS: Attagene TRANS-FACTORIAL HepG2 Assay for human Androgen Receptor (AR) (AID 2282973; active = hit-call score of the fitted dose curve at least 0.9, where 1 is the maximum); conditions: HepG2 Attagene TRANS-FACTORIAL AR reporter transcription
Chain of Androgen receptor (Homo sapiens) (P10275 whole entry, looked up, the tested form may be a part): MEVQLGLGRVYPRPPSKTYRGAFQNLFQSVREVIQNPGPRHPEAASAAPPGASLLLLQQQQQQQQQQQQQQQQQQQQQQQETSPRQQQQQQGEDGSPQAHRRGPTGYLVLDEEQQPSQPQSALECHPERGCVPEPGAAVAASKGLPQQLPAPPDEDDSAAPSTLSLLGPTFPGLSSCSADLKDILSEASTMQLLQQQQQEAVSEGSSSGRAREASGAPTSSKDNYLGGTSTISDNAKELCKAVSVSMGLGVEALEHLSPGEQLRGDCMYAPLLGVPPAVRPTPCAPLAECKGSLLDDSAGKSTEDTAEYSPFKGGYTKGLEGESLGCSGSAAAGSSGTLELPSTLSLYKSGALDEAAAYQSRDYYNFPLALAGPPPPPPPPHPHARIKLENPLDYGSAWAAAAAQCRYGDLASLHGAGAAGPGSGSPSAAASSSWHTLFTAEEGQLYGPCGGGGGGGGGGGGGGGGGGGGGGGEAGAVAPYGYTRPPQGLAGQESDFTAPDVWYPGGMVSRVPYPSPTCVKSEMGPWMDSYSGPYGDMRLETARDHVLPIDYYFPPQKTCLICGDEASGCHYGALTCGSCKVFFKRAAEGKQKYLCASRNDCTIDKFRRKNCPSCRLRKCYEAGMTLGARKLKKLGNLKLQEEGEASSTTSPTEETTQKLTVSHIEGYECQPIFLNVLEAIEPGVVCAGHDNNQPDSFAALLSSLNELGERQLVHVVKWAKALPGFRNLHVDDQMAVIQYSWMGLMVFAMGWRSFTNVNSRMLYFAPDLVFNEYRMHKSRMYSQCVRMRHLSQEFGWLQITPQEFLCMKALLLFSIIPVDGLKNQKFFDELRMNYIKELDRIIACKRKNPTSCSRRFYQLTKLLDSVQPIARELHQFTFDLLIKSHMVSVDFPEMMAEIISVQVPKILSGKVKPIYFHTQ
Outline: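 Readout is reporter transcript abundance, quantified by fluorescent RT-PCR products separated on capillary electrophoresis. Human HepG2 liver cells carried transiently transfected NR-Gal4 chimera plus GAL4-UAS reporter constructs and were dosed for 24 h; activity scored upward versus DMSO.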

[19] = target: Nuclear receptor subfamily 4 group A member 2 (Homo sapiens) (UniProt P43354); assay: ATG_NURR1_TRANS: Attagene TRANS-FACTORIAL HepG2 Assay for human Nuclear Receptor Related Protein 1 (NURR1) (AID 2282985; active = hit-call score of the fitted dose curve at least 0.9, where 1 is the maximum); conditions: HepG2 Attagene TRANS reporter, mRNA readout
Outline: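 Read-out: reporter mRNA induction by RT-PCR plus capillary electrophoresis with fluorescence detection, after 24 h dosing of transfected HepG2 cells. Exogenous NR-Gal4 chimera activity drives GAL4-UAS reporter; activity fitted upward versus DMSO.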

Measured: AC50

CC(c1ccc(O)cc1)(c1ccc(O)cc1)c1ccc(O)cc1
active: [3] 6.08 µM | [4] 129 nM | [5] 11.1 µM | [9] 2.98 µM | [13] 20.2 µM
not listed: [15] | [16] | [17] | [18] | [19]
inactive: all other assays above

CCCCCCCCOC(=O)c1ccccc1C(=O)OCCCCCCCC
not listed: [4] | [7] | [8] | [10] | [16] | [17] | [18] | [19]
inactive: all other assays above

CCCCCCCCCc1ccc(O)cc1
inactive: [1] | [2] | [3] | [15] | [5] | [6] | [16] | [17] | [10] | [11] | [12] | [13] | [14]
active: [3] 151 µM | [4] 5.66 µM [middle of 4 runs] | [5] 32.8 µM | [12] 157 µM | [13] 174 µM

CCCN(CCC)N=O
not listed: [6] | [8] | [9] | [15] | [17] | [18] | [19]
inactive: all other assays above

Cc1ccccc1O
not listed: [9] | [10] | [11] | [17] | [18] | [19]
inactive: all other assays above

O=C(NC(=O)c1cc(F)c(F)cc1Cl)Nc1cc(F)ccc1N1CCC(C(=O)O)CC1
not listed: [4] | [9] | [10] | [11] | [15] | [18] | [19]
inactive: all other assays above

CC(C)(O)C(=O)Nc1ccc([N+](=O)[O-])c(C(F)(F)F)c1
inactive: [1] | [2] | [3] | [4] | [5] | [18] | [6] | [16] | [17] | [10] | [11] | [19] | [12] | [13] | [14]
active: [3] 31.2 µM | [5] 54.9 µM

CCC(=O)O[C@H]1CC[C@H]2[C@@H]3CCC4=CC(=O)CC[C@]4(C)[C@H]3CC[C@]12C
active: [1] 156 µM | [5] 141 µM [middle of 4 runs] | [18] 632 nM [middle of 4 runs] | [16] 3.11 µM and 25.7 µM | [12] 164 µM | [13] 122 µM
inactive: [1] | [6] | [7] | [8] | [16] | [17] | [10] | [11] | [12] | [13] | [14]
